# Records with an inconclusive call do not appear. The source made the active and inactive calls. Unless noted, how the calls were made is not given here.
# Columns and labels:
# [1] = qHTS profiling of the MIPE4 collection as inhibitors of Plasmodium falciparum (3D7) proliferation (AID 743344);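 further: scaled between DMSO vehicle wells and 0.29 µM artemisinin as full inhibition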; settings: P. falciparum 3D7 in erythrocytes, SYBR Green DNA fluorescence, 72 h; at 28.5 µM unless noted
# Procedure, shortened: (§1)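 Erythrocytes infected with P. falciparum (0.3% parasitemia, 2.5% hematocrit) incubated with compounds 72 h at 37 C, 5% CO2. Lysis with saponin/Triton buffer containing SYBR Green I, overnight at room temperature in the dark; DNA fluorescence (485/535 nm) normalised to 0.29 uM artemisinin and DMSO.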
# [2] = qHTS profiling of the MIPE4 collection as inhibitors of Plasmodium falciparum (DD2) proliferation (AID 743345); settings: P. falciparum Dd2 in erythrocytes, SYBR Green DNA, 72 h; at 28.5 µM unless noted
# Procedure, shortened: as §1
# [3] = qHTS profiling of the MIPE4 collection as inhibitors of Plasmodium falciparum (DD2) proliferation (Rep 2) (AID 743346); settings: P. falciparum Dd2 in erythrocytes, SYBR Green DNA, 72 h; at 28.5 µM unless noted
# Procedure, shortened: as §1
# [4] = High-throughput drug toxicity screening in the BPDCN cell line Gen2.2 (AID 1224824); settings: Gen2.2 BPDCN cells; at 45.8 µM (top of the series) unless noted;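 further: cells exposed to compounds for 48 h before reading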
# Procedure, shortened: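 Gen2.2 cells, 500 per well in phenol red-free RPMI with 10% FBS, exposed to compounds 48 h at 37 C, 5% CO2; viability by CellTiter-Glo luminescence. Percent activity scaled to DMSO (100%) and 9.2 uM bortezomib final (0%).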
# [5] = High-throughput drug toxicity screening in the BPDCN cell line Cal-1 (AID 1224825); settings: Cal-1 BPDCN cell viability, qHTS; at 45.8 µM (top of the series) unless noted
# Procedure, shortened: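 Cal-1 cells, 500 per well in phenol-red-free RPMI with 10% FBS, exposed to compounds for 48 hours at 37C, 5% CO2. Viability read by CellTiter-Glo luminescence; percent activity normalized to DMSO (100%) and 9.2 uM bortezomib final (0%).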
# [6] = qHTS assay for measurement of the activity of small molecule inhibitors on Zika virus induced Caspase-3 activity in human iPSC derived neural progenitor cells (hNPCs) (AID 1224857; active means well fitted curve in the direction sought with a large enough effect; an effect the other way counts as inactive or inconclusive; further: nearly all actives have a fitted effect of over 65% in size; further: potency means the concentration at half of the fitted maximal effect)
# Procedure, shortened: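 hNPCs seeded 350 cells/well, cultured 16–20 h; compounds added 1 h before ZIKV (2 FFU/cell), 37 C 6 h. Caspase-Glo 3/7 luminescence after 30 min RT; % inhibition from induction scaled to uninfected (0%) and infected (100%) wells.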
# [7] = qHTS assay for measurement of the activity of small molecule inhibitors on Zika virus induced Caspase-3 activity in human astrocytoma cells (AID 1224859; active means well fitted curve in the direction sought with a large enough effect; an effect the other way counts as inactive or inconclusive; further: potency means the concentration at half of the fitted maximal effect)
# Procedure, shortened: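 Luminescence read-out (Caspase-Glo 3/7, 30 min RT) of caspase activity in SNB-19 cells infected 6 h with ZIKV, 2 FFU/cell, after 1 h compound pretreatment; % inhibition from induction normalised to uninfected (0%) and infected (100%) wells.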
# [8] = qHTS Screen of the MIPE 4.0 Collection Against Ewings Sarcoma (RDES) (AID 1259252; active means well fitted curve in the direction sought with a large enough effect; an effect the other way counts as inactive or inconclusive; further: nearly all actives have a fitted effect of over 35% in size; further: potency means the concentration at half of the fitted maximal effect)
# Procedure, shortened: (§2)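 Viability screen: 48 h incubation at 37C, 95% humidity, 5% CO2 with serially titrated compound, followed by CellTiter-Glo readout.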
# [9] = qHTS profiling for inhibitors of Plasmodium falciparum (HB3) proliferation (AID 743324; active means well fitted curve in the direction sought with a large enough effect; an effect the other way counts as inactive or inconclusive;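 further: 100% = DMSO vehicle wells and 0% = artemisinin-treated control wells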); settings: Plasmodium falciparum HB3 blood-stage proliferation; at 28.7 µM (top of the series) unless noted
# Procedure, shortened: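 P. falciparum HB3 grown in erythrocytes (0.3% parasitemia, 2.5% hematocrit final) with compound for 72 h at 37 C, 5% CO2. Parasite DNA detected by SYBR Green after saponin/triton lysis overnight; normalized to 0.29 uM artemisinin and DMSO.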
# [10] = qHTS profiling of the MIPE4 collection as inhibitors of Plasmodium falciparum (HB3) proliferation (AID 743347);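 further: plate controls were DMSO vehicle wells for no effect and artemisinin wells for full effect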; settings: P. falciparum HB3 in erythrocytes, SYBR Green DNA, 72 h; at 28.5 µM unless noted
# Procedure, shortened: as §1
# [11] = Identifying Small Molecule Inhibitors of Pancreatic Cancer Stem Cells (SN12C, Spheroid) (AID 1259360; active means well fitted curve in the direction sought with a large enough effect; an effect the other way counts as inactive or inconclusive; further: potency means the concentration at half of the fitted maximal effect;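 on viability (% of control): 100% = DMSO-treated cells and 0% = wells without cells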); settings: Potency: SN12C spheroid viability
# Procedure, shortened: (§3)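 Pre-formed 14-day tumor spheroids or adherent cells dosed and incubated 48 h, 37C, 5% CO2. Viability assessed by CellTiter-Glo.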
# [12] = Identifying Small Molecule Inhibitors of Pancreatic Cancer Stem Cells (Panc1, Adherent) (AID 1259362; active means well fitted curve in the direction sought with a large enough effect; an effect the other way counts as inactive or inconclusive;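 further: compound exposure lasted 48 h before the viability read; plate controls were DMSO-treated cells for no effect and cell-free media wells for full effect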); settings: Potency: viability
# Procedure, shortened: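 Luminescent ATP readout (CellTiter-Glo) quantifies surviving cells after a 48 h drug incubation. Normalization uses DMSO wells as no inhibition and media-only wells as full inhibition; bortezomib served as positive control.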
# [13] = qHTS Screen of the MIPE 4.0 Collection Against Ewings Sarcoma (TC32) (AID 1259256; active means well fitted curve in the direction sought with a large enough effect; an effect the other way counts as inactive or inconclusive; further: nearly all actives have a fitted effect of over 45% in size; further: potency means the concentration at half of the fitted maximal effect)
# Procedure, shortened: as §2
# [14] = Identifying Small Molecule Inhibitors of Pancreatic Cancer Stem Cells (A2780, Spheroid) (AID 1259357; active means well fitted curve in the direction sought with a large enough effect; an effect the other way counts as inactive or inconclusive;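 further: spheroids pre-formed over 14 days in stem cell medium on hydrogel; compound exposure lasted 48 h before the ATP luminescence read; 100% = DMSO treated cells and 0% = wells without cells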); settings: Potency: A2780 spheroid viability
# Procedure, shortened: as §3
# [15] = qHTS Screen of the MIPE 4.0 Collection Against Ewings Sarcoma (TC71) (AID 1259253; active means well fitted curve in the direction sought with a large enough effect; an effect the other way counts as inactive or inconclusive; further: potency means the concentration at half of the fitted maximal effect; nearly all actives have a fitted effect of over 40% in size)
# Procedure, shortened: as §2
# [16] = qHTS Screen of the MIPE 4.0 Collection Against Ewings Sarcoma (EW8) (AID 1259255; active means well fitted curve in the direction sought with a large enough effect; an effect the other way counts as inactive or inconclusive; further: potency means the concentration at half of the fitted maximal effect; nearly all actives have a fitted effect of over 35% in size)
# Procedure, shortened: as §2
# [17] = qHTS assay to identify small molecule inhibitors of chordoma cells - UCH-1 (AID 1259355; active means well fitted curve in the direction sought with a large enough effect; an effect the other way counts as inactive or inconclusive; further: on the % scale 0 is the no-effect control and ±100 the full control effect; nearly all actives have a fitted effect of over 55% in size)
# Procedure, shortened: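 Cells (800/well) were seeded and left overnight at 37 C, 5% CO2, then treated with drugs at 15 concentrations plus a combination mix of auranofin, camptothecin, doxorubicin, rubitecan and topotecan. Viability after 48hr was read by CellTiter-Glo luminescence.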
# [18] = qHTS assay to identify small molecule inhibitors of chordoma cells - UCH-2 (AID 1259356; active means well fitted curve in the direction sought with a large enough effect; an effect the other way counts as inactive or inconclusive; further: on the % scale 0 is the no-effect control and ±100 the full control effect)
Compound,"parasite growth, % of DMSO control [1] [%]","parasite growth remaining, % of DMSO control (lower = more inhibition) [2] [%]","parasite growth, % of control (lower = inhibition) [3] [%]","cell viability, % of control (lower = more cytotoxic) [4] [%]",viability (% of control) [5] [%],Potency [6],Potency [7],Potency [8],"remaining proliferation (% of control), lower = more inhibition [9] [%]","growth, % of control [10] [%]",Potency [11],Potency [12],Potency [13],Potency [14],Potency [15],Potency [16],outcome [17],outcome [18]
Cc1ccc2c(c1)c1c(n2CCc2ccc(C)nc2)CCN(C)C1,113,55.3,49.2,163,90.5,inactive,inactive,inactive,–,–,–,–,–,–,–,–,–,–
COC(=O)Nc1ccc(-c2nc(N3CCOCC3)c3cnn(C4CCN(C(=O)OC)CC4)c3n2)cc1,–,14.3,27.4,8.32,4.85,inactive,inactive,0.0372 µM (active),0.698,7.52,1.05 µM (active),inactive,–,–,–,–,–,–
OC[C@H]1O[C@@H](OCCc2ccc(O)cc2)[C@H](O)[C@@H](O)[C@H]1O,97.9,103,131,106,96.6,inactive,inactive,23.5 µM (active),–,104,–,–,–,–,–,–,–,–
C[C@H]1O[C@@H](n2cc(F)c(=O)[nH]c2=O)[C@H](O)[C@H]1O,22.6,13.5,7.59,170,28.4,inactive,inactive,18.7 µM (active),–,53,–,–,9.35 µM (active),–,–,–,–,–
CC1CNc2c(cccc2S(=O)(=O)N[C@@H](CCCN=C(N)N)C(=O)N2CC[C@@H](C)C[C@@H]2C(=O)O)C1 (some centres not stated),82.3,91.3,101,225,6.64,inactive,inactive,9.35 µM (active),–,86.9,–,–,14.8 µM (active),–,–,–,–,–
C[C@H](c1ccc(F)cc1CCCC(=O)O)N(c1cc(F)ccc1F)S(=O)(=O)c1ccc(Cl)cc1,–,42.9,35.7,144,92.6,inactive,inactive,18.7 µM (active),–,–,–,–,–,–,–,–,–,–
CN1CCC[C@H]1CCO[C@](C)(c1ccccc1)c1ccc(Cl)cc1,12.4,13.4,23.9,77.3,50.8,inactive,inactive,20.9 µM (active),–,–,–,–,–,–,–,–,–,–
Oc1ccc(C=Cc2cc(O)cc(O)c2)cc1,49.1,96.9,40.6,240,39.4,11.8 µM (active),6.62 µM (active),18.7 µM (active),–,13,–,–,–,–,–,–,–,–
Cc1c(C(=O)Nc2ccc(N3C[C@@H](C)O[C@@H](C)C3)nc2)cccc1-c1ccc(OC(F)(F)F)cc1,–,72.7,54.1,10.2,53.5,inactive,inactive,13.2 µM (active),55.5,46.7,–,–,–,inactive,–,–,–,–
Cn1c(=O)c(Oc2ccc(F)cc2F)cc2cnc(NC3CCOCC3)nc21,25.1,86.4,48.3,178,93.3,inactive,inactive,inactive,–,35.7,–,–,inactive,–,–,–,–,–
O=[N+]([O-])c1ccc(Nc2ccccc2-c2ccccc2)c2nonc12,33.4,83.4,46.7,145,88.7,inactive,inactive,inactive,–,–,–,–,inactive,–,–,–,–,–
O=C(NC[C@H](O)CO)c1ccncc1Nc1ccc(I)cc1F,60.9,101,56.7,5.6,12.1,inactive,inactive,18.7 µM (active),–,–,–,–,–,–,–,–,–,–
Cc1nc2c([nH]1)CCN(C(=O)c1ccc(NC(=O)c3ccccc3-c3ccccc3)cc1)c1ccccc1-2,5.23,8.18,13.3,48.7,55.1,inactive,inactive,inactive,–,9.61,–,–,inactive,–,–,–,–,–
O=C(O)c1ccc(O)c2ncc(N3CCOCC3)cc12,–,–,16.8,110,100,inactive,inactive,26.4 µM (active),–,11,inactive,inactive,–,–,–,–,–,–
CO[C@H]1/C=C\O[C@@]2(C)Oc3c(C)c(O)c4c(O)c(c5c(nc6cc(C)ccn65)c4c3C2=O)NC(=O)C(C)=CC=C[C@H](C)[C@H](O)[C@@H](C)[C@@H](O)[C@@H](C)[C@H](OC(C)=O)[C@H]1C,11,31.8,7.3,4.46,32.4,inactive,inactive,inactive,–,5.21,–,–,inactive,–,–,–,–,–
CNC(=O)[C@H](CC1=CN=C2C=CCC=C12)NC(=O)[C@@H](CC(=O)NO)CC(C)C,22,47.4,26.7,31.3,8.09,inactive,inactive,inactive,–,18.7,–,–,inactive,–,–,–,–,–
CC(C)(C)c1nc(-c2cccc(NS(=O)(=O)c3c(F)cccc3F)c2F)c(-c2ccnc(N)n2)s1,18.2,16.6,35,25.6,55.4,inactive,inactive,6.62 µM (active),–,–,–,–,–,–,–,–,–,–
Cc1ccc(S(=O)(=O)OCC(=O)Nc2ccc(C(=O)O)c(O)c2)cc1,61.2,85.7,124,96.8,25.4,inactive,inactive,11.8 µM (active),–,75.5,–,–,11.8 µM (active),–,–,–,–,–
Cc1ccc(NC(=O)c2ccc(CN3CCN(C)CC3)cc2)cc1Nc1nc(-c2cccnc2)cs1,9.29,12,12.5,14.8,6.7,inactive,inactive,–,4.39,4.3,–,–,26.4 µM (active),inactive,23.5 µM (active),23.5 µM (active),–,–
COc1c(C)c2c(c(O)c1CC=C(C)CCC(=O)OCCN1CCOCC1)C(=O)OC2,16.6,18.6,15.1,164,13.5,inactive,inactive,–,–,9.76,–,–,1.32 µM (active),–,1.48 µM (active),1.05 µM (active),inactive,inactive

# Reference: PubChem BioAssay (NCATS)
